Measurements: PubChem BioAssay AID652042 (Broad Institute, 2013)
The whole screen tested about 1,100 compounds, of which about 350 (32%) were called active. These entries were drawn from the full list. Potency and affinity values are given separately. Unmarked numbers belong to inactive results. The rule behind the calls is not given here.

Assay: viability loss in CEM21 cells – cell-based, CellTiter-Glo luminescence, cherry-picked, cytotoxicity control for viral fusion inhibitor project, dose response (AID 652042)
Settings: CellTiter-Glo ATP luminescence, 24 h; series mostly up to 35 µM; activity change, negative = cytotoxicity: at the top concentration

SMILES | activity change, negative = cytotoxicity
O=C(C[C@@H]1C[C@@H]2c3cc(NC(=O)C4CCC4)ccc3O[C@@H]2[C@@H](CO)O1)NCc1ccc2c(c1)OCO2 | -2.71%
O=C(C[C@H]1C[C@H]2c3cc(NS(=O)(=O)c4ccc(F)cc4)ccc3O[C@H]2[C@@H](CO)O1)NCc1ccccc1F | -12.4%
O=C(C[C@H]1C[C@@H]2c3cc(NS(=O)(=O)c4ccc(F)cc4)ccc3O[C@@H]2[C@H](CO)O1)NCCc1ccccc1 | -9.09%
COCCNC(=O)C[C@@H]1C[C@H]2c3cc(N(C)C)ccc3O[C@H]2[C@@H](CO)O1 | -4.55%
CCOC(=O)[C@H]1[C@H]2COc3ccccc3[C@@H]2N2C(=O)c3c(C)cc(C)cc3NC(=O)[C@@]12C | -6.54%
O=C(C[C@@H]1C[C@@H]2c3cc(NC(=O)C4CCOCC4)ccc3O[C@@H]2[C@H](CO)O1)NCc1ccccc1F | -0.819%
Cc1ccc(S(=O)(=O)N(C)c2ccc(C(=O)N3CCN(Cc4ccc5c(c4)OCO5)CC3)cc2)cc1 | -23%
CCC1(c2ccccc2)NC(=O)N(CC(=O)Nc2cc(S(=O)(=O)N3CCCCC3)ccc2OC(C)C)C1=O (stereo not drawn) | 2.14%
c1ccc2c(c1)OCC(c1csc3ncnc(N4CCOCC4)c13)O2 (stereo not drawn) | -16.5%
COc1ccc([C@@H]2[C@@H]3C(=O)N(C(C)(C)C)C(=O)[C@@H]3[C@]3(CC(C)C)C(=O)N(c4ccccc4)C(=O)N23)cc1 | -2.8%
CC12CC3CC(C)(C1)CC(C(=O)NCc1ccncc1)(C3)C2 | -0.744%
CCS(=O)(=O)N[C@H]1CC[C@@H](CC(=O)NCc2ccc(Cl)cc2)O[C@@H]1CO | -7.14%
CCc1ccc([C@H]2[C@@H]3C(=O)C[C@@H]4C(=O)N(Cc5ccccc5)C(=O)[C@@H]4[C@@H]3CN2S(=O)(=O)c2ccc(C)cc2)cc1 | -8.07%
CC(=O)c1c(O)cc2c3c1OC(C)(C)C1CCC(C)(CC31)O2 (stereo not drawn) | -10.6%
Cc1nc2ccccc2n1CC(=O)NCc1ccccc1 | -8.14%
CCS(=O)(=O)N1Cc2ccccc2CC1C(=O)NC(C)C12CC3CC(CC(C3)C1)C2 (stereo not drawn) | -11.2%
CCOC(=O)[C@@H]1[C@H]2COc3ccc(Br)cc3[C@@H]2N2C(=O)N(c3ccc(F)cc3)C(=O)[C@@]12C | -19.4%
CCOC(=O)[C@@H]1[C@H]2COc3cc(OC)ccc3[C@H]2N2C(=O)N(c3cccc(F)c3)C(=O)[C@@]12C | -1.64%
O=C(C[C@@H]1C[C@H]2c3cc(NC(=O)Nc4ccccc4)ccc3O[C@H]2[C@H](CO)O1)NCc1cccnc1 | -0.189%
Cc1ccc(S(=O)(=O)N2CCN(S(=O)(=O)c3ccc(C)cc3)C2c2ccccc2)cc1 | -6.37%
c1ccc(CSc2nnc([C@@H]3CCCN3)o2)cc1 | -2.9%
O=C(C1CCCCC1)N1CCCC(c2nc3c(nnn3Cc3ccccc3)c(=O)[nH]2)C1 (stereo not drawn) | -0.473%

SMILES | activity change, negative = cytotoxicity
CCN(C[C@H]1N[C@@](C)(C(=O)OC)[C@H]2C(=O)N(Cc3ccccc3)C(=O)[C@@H]12)S(=O)(=O)c1ccc(C)cc1 | -0.762%
CCN(C[C@H]1N[C@@](CC)(C(=O)OC)[C@H]2C(=O)N(Cc3ccccc3)C(=O)[C@@H]12)S(=O)(=O)c1ccc(C)cc1 | -12.5%
O=C(c1ccc(Cl)cc1)N1CCCCC(Sc2nnc(-c3ccc4c(c3)OCO4)o2)C1=O (stereo not drawn) | -2.73%
Cc1cc(C)c(S(=O)(=O)N2CCN=C2c2ccccc2)cc1C | -9.27%
c1ccc2c(N3CCCCC3)ncnc2c1 | -7.9%
CC(C)[C@H](CN(N=O)[C@@H](Cc1ccccc1)CN(C)N=O)N(CCc1ccccc1)N=O | -21.7%
Cc1ccccc1-n1c(=O)c2ccccc2n2cnnc12 | 2.85%
COc1ccc(NC(=O)C(=O)NCC2CCCN2S(=O)(=O)c2cccs2)cc1 (stereo not drawn) | -23.2%
COc1ccc(C(=O)NCCc2ccc(Cl)cc2)cc1S(=O)(=O)N1CCCCC1C (stereo not drawn) | -24%
O=C(CN(c1cc(C(F)(F)F)ccc1Cl)S(=O)(=O)c1ccccc1)NCc1cccnc1 | -6.14%
CC(C)(C)N1C(=O)[C@H]2[C@@H](c3ccc(Br)cc3)N3C(=O)N(c4ccccc4)C(=O)[C@@]3(C)[C@H]2C1=O | -1.59%
COc1ccc(Nc2ncc(C(=O)N3CCN(c4ccc(F)cc4)CC3)c3ccccc23)cc1 | -15.8%
CO[C@H]1CN(C)C(=O)c2cc(NC(=O)c3ccc(F)cc3)ccc2OC[C@H](C)N(C(=O)CN(C)C)C[C@@H]1C | -4.43%
COc1ccccc1OCC(=O)c1[nH]c(C)c(C(C)=O)c1C | -10.2%
Cc1cccc2cc3c(N)c(C#N)sc3nc12 | -1.38%
O=C1CCCc2c1[nH]c1ccc(Cl)cc21 | 6.7% [at 16 µM]
O=C(NNS(=O)(=O)c1ccc(F)cc1F)C1Cc2c(ccc3ccccc23)O1 (stereo not drawn) | -1.4%
C[C@@H]1CN([C@@H](C)CO)S(=O)(=O)c2ccc(-c3ccccc3)cc2O[C@H]1CN(C)S(C)(=O)=O | -14.9%
Cc1ccc(S(=O)(=O)N(C)C[C@H]2Oc3cc(-c4cccc(F)c4)ccc3S(=O)(=O)N([C@H](C)CO)C[C@H]2C)cc1 | -24.6%
COc1ccc(S(=O)(=O)Nc2ccc3c(c2)CC(=O)N([C@@H](C)CO)C[C@H](C)[C@H](CN(C)S(=O)(=O)c2ccc(C)cc2)O3)cc1 | -4.93%
C[C@@H]1CN([C@H](C)CO)C(=O)c2cc(NC(=O)Nc3ccccc3)ccc2O[C@@H]1CN(C)S(=O)(=O)c1ccccc1 | -5%
